About 13,000 (27%) of roughly 48,000 compounds showed an effect of 50% or more. The list shows a part of the results.
test system: Wolbachia pipientis; assay: Anti-Wolbachia Cell-Based Screen; format: functional; design: scale not given: in the data most compounds retested in dose-response had high values; settings: 5 µM

Row | SMILES | Percent Effect [%]
1 | Cc1noc([C@@H]2CCO[C@@H]3CCN(C(=O)Cc4ccsc4)C[C@@H]32)n1 | 6.284
2 | O=C(O)C(F)(F)F.O=C1COC2(CCN(c3ncccn3)CC2)CN1 | 1.956
3 | Cc1ccc2cnn(CCC(=O)Nc3c(C)nn(C)c3C)c2c1 | -9.349
4 | Fc1ccc(CN2CCCC3(CCN(Cc4ncc[nH]4)C3)C2)cc1F (configuration not stated) | 2.586
5 | CCOc1ccccc1CN(CC)Cc1ccc(S(=O)(=O)NC)cc1 | 14.99
6 | Cc1ccc(OC2(C(=O)O)CCN(C/C=C/c3ccco3)CC2)cn1 | 1.431
7 | CCc1ncc(C(=O)N2CCOCC2CC(=O)c2ccccc2)s1 (configuration not stated) | -7.731
8 | CCOCc1cnc2n1CCN(Cc1nc(C)cs1)C2C.O=C(O)C(F)(F)F (configuration not stated) | -1.73
9 | CC(C)NC(=O)CCNC(=O)Nc1cccc(-c2nccn2C)c1 | -18.82
10 | Cc1cc(CN2CCCC2c2noc(C3CC3)n2)c2ccccc2n1 (configuration not stated) | 1.295
11 | O=C(O)C(F)(F)F.OCCOCc1nnn2c1CN(c1ncccn1)CCC2 | 8.15
12 | Cc1cnc(CCNC(=O)NCCc2ccc(O)cc2)s1 | 116.1
13 | CCCNC(=O)COc1ccc(C)cn1 | 4.173
14 | CCn1cc(C(=O)Nc2ccc(C)cc2C(=O)NC)cn1 | -4.213
15 | COc1ccccc1OCC(=O)NS(=O)(=O)c1ccc(Cl)s1 | 123.5
16 | O=C(NCC1CCOCC1)[C@@H]1C[C@@H]2[C@@H](CCN2Cc2ccoc2)O1 | 102.5
17 | CNC(=O)CN1CCC(CN(C)CCSc2ccccc2)CC1 | 112.7
18 | Cc1ccc(NC2CCN(C(=O)c3c(C)noc3C)CC2)nn1 | 4.919
19 | O=C(NCC1(O)COCCN(Cc2cccc(O)c2)C1)c1ccccn1 (configuration not stated) | 141
20 | CCc1noc(C2CCCCN2C(=O)c2ccn(C3CCCC3)n2)n1 (configuration not stated) | 52.74
21 | Cn1cc(C(=O)N2CCC(c3nccn3Cc3ccncc3)CC2)cn1 | -25.63
22 | Nc1ccc(C(=O)N2CCC(Oc3cccc(C(F)(F)F)c3)CC2)cn1 | -4.227
23 | CSc1ncc(CNC(C)c2cnn(-c3ccccc3)c2C)cn1 (configuration not stated) | 31.2

Row | SMILES | Percent Effect [%]
24 | CN(C)C(=O)N1C[C@H]2CC[C@@H]1CN(C1Cc3ccccc3C1)C2 | 7.395
25 | CC(=O)N1CCN(c2ccccc2CNc2cncc(C)c2)CC1 | -7.391
26 | COc1cccc(C(=O)NCC(c2cccn2C)N2CCCC2)c1OC (configuration not stated) | 106.1
27 | CC(C)C(C(=O)N1CCC(Nc2cccnn2)CC1)n1cncn1 (configuration not stated) | 1.287
28 | CC(C)CN1CCCn2nc(CNC(=O)c3cccnc3O)cc2C1 | -4.035
29 | C[C@@H]1CN(c2cc(N3CCC(O)CC3)ncn2)C[C@@]1(O)C1CCC1 | 2.327
30 | Cc1noc([C@@H]2C[C@@H]3CCN(c4nnc(C)s4)C[C@H]3O2)n1.O=C(O)C(F)(F)F | 122.4
31 | CCn1cc(S(=O)(=O)NC2CCCN(CCCc3ccccc3)C2)cn1 (configuration not stated) | -6.071
32 | CC(CCN1CCCC1=O)NCc1cnc(C2CCC2)s1 (configuration not stated) | 5.748
33 | O=C1CNc2ncnc(Nc3cnn(Cc4ccccc4)c3)c2N1 | 115.8
34 | Cn1ccnc1SCCNC1CCN(c2nc3ccccc3s2)CC1 | 0.5729
35 | Cc1ccccc1CN1CCCN(S(=O)(=O)N(C)C2CCCCC2)CC1 | -4.096
36 | O=C(NC1CCS(=O)(=O)c2ccccc21)c1sccc1C1CC1 (configuration not stated) | -7.789
37 | CC(CN1CCCC1)C(=O)NCC1CCN(c2cnn(C)c(=O)c2)CC1 (configuration not stated) | -3.002
38 | COc1ccccc1OC1CN(C(=O)Cc2c(C)nc(N)nc2C)C1 | -25.47
39 | Cc1noc(C)c1CCN1CCCC1c1nc2cc(F)ccc2[nH]1 (configuration not stated) | -25.67
40 | Cc1oncc1C(=O)N1CC[C@H]2[C@H](C[C@@H](CN(C)C)N2CC2CC2)C1.O=C(O)C(F)(F)F.O=C(O)C(F)(F)F | 105.6
41 | Cn1cc(C(O)CNC(=O)c2ccc(F)cc2Cl)cn1 (configuration not stated) | 121.3
42 | CC(C)Oc1ccccc1NC(=O)N1CCC(n2cncn2)CC1 | 90.39
43 | CCN1C[C@H]2C3(CCN(S(=O)(=O)CC)CC3)CC[C@@]2(C(=O)N(C)C)C1.O=C(O)C(F)(F)F | -7.289
44 | Cc1csc(C(Cc2ccsc2)NC(=O)C2CCN(S(C)(=O)=O)CC2)n1 (configuration not stated) | 94.26
45 | Cc1ncc(CN2CCN(c3ccc4nncn4n3)C(C)C2)s1 (configuration not stated) | 100.4
46 | CC(C)c1nnc(NC(=O)NC2CCOc3ccccc32)s1 (configuration not stated) | -12.43

Row | SMILES | Percent Effect [%]
47 | Cc1cc(N2CCC(c3nccn3Cc3cscn3)CC2)ccn1 | -23.28
48 | CS(=O)(=O)c1ccc(O[C@H]2COCCN(Cc3ccncc3)C2)cc1 | 8.188
49 | O=C(NCCN1CCOCC1)c1cc(-c2ccc3c(c2)CCO3)n[nH]1 | 2.601
50 | Cn1cncc1C(=O)N1C[C@@H]2CCN(c3cnccn3)C[C@@H]2C1.O=C(O)C(F)(F)F | -2.415
51 | O=C(c1ccccc1OCC1CC1)N1CCCC1Cn1cccn1 (configuration not stated) | 15.75
52 | O=C(CCCC1CCCC1)NS(=O)(=O)CC1CC1 | 4.87
53 | CC(C)c1nc(C2CCCN(C(=O)c3ccc4nncn4c3)C2)no1 (configuration not stated) | 123.4
54 | COc1cccc(COCC(=O)N2CCN(CC(C)(C)O)CC2)c1 | -0.1486
55 | COC(=O)C1CCN(C(=O)NCC(C)Cc2cccs2)CC1 (configuration not stated) | -16.38
56 | O=C(O)C(F)(F)F.O=C1NC2(CCN(C(=O)c3ccccc3)CC2)CC1c1cccnc1 (configuration not stated) | -9.682
57 | CNC(=O)c1nc2c(s1)CCN(C(=O)c1cccnc1)CC2.O=C(O)C(F)(F)F | -13.23
58 | O=C(NCC1Cn2nnc(-c3ccncc3)c2CO1)c1ccsc1.O=C(O)C(F)(F)F (configuration not stated) | -1.201
59 | CC(C)N1CCC(NCc2cccnc2N(C)Cc2ccccc2)CC1 | -0.8543
60 | CC(=O)NCc1noc2c1CN(Cc1cnn(C)c1)CC2 | 0.2145
61 | O=C(O)C(F)(F)F.c1ccc(C[C@H]2CN(C3CCOCC3)CC[C@H]2OCC2CC2)cc1 | -4.378
62 | Cc1cc(=O)c2ccccc2n1CC1CCNC1 (configuration not stated) | 4.531
63 | CC(c1nc(C2CC2)no1)N1CCN(Cc2noc(C3CC3)n2)CC1 (configuration not stated) | 103.7
64 | CN(C)c1ncc(NC(=O)N2CCC(CN3CCCC3)C2)cn1 (configuration not stated) | 8.781
65 | Cc1nc2sccn2c1C(=O)N1CCc2c(nc(N)[nH]c2=O)C1 | -0.7078
66 | Cn1ccnc1CN1CCCN(C(=O)c2ccc3ccccc3c2)CC1 | 100.6
67 | Cc1nc(C2CCCN2C(=O)CCCn2cncn2)no1 (configuration not stated) | 100.4

From ChEMBL document CHEMBL3988442, “University of Dundee, Small-Polar-MMV Screening Library” (2021)
